Results from ChEMBL document CHEMBL1961873, “Compounds: GSK PKIS; Assays: Nanosyn kinase panel” (2012).

Legend:
[1] = target: RAC-alpha serine/threonine-protein kinase (Homo sapiens) (UniProt P31749); conditions: at 0.1 µM
[2] = target: RAC-alpha serine/threonine-protein kinase (Homo sapiens) (UniProt P31749); conditions: at 1 µM
[3] = target: RAC-beta serine/threonine-protein kinase (Homo sapiens) (UniProt P31751); conditions: at 0.1 µM
[4] = target: RAC-beta serine/threonine-protein kinase (Homo sapiens) (UniProt P31751); conditions: at 1 µM
[5] = target: RAC-gamma serine/threonine-protein kinase (Homo sapiens) (UniProt Q9Y243); conditions: at 0.1 µM
Sequence of RAC-gamma serine/threonine-protein kinase (Homo sapiens) (Q9Y243 whole entry): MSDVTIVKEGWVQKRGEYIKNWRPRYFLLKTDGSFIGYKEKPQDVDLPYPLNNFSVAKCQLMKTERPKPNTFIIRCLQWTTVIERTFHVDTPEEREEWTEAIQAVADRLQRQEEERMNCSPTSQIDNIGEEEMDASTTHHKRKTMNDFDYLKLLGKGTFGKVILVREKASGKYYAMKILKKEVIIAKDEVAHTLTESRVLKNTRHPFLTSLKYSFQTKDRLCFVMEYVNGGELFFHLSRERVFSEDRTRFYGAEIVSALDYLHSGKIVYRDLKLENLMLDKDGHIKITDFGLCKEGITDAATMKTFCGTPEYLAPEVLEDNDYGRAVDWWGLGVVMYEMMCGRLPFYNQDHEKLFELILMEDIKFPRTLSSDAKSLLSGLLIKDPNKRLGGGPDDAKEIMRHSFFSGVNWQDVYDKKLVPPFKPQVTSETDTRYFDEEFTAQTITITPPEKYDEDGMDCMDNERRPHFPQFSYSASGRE

[6] = target: RAC-gamma serine/threonine-protein kinase (Homo sapiens) (UniProt Q9Y243); conditions: at 1 µM
[7] = target: G protein-coupled receptor kinase 6 (Homo sapiens) (UniProt P43250); conditions: at 0.1 µM
Sequence of G protein-coupled receptor kinase 6 (Homo sapiens) (P43250 whole entry, looked up): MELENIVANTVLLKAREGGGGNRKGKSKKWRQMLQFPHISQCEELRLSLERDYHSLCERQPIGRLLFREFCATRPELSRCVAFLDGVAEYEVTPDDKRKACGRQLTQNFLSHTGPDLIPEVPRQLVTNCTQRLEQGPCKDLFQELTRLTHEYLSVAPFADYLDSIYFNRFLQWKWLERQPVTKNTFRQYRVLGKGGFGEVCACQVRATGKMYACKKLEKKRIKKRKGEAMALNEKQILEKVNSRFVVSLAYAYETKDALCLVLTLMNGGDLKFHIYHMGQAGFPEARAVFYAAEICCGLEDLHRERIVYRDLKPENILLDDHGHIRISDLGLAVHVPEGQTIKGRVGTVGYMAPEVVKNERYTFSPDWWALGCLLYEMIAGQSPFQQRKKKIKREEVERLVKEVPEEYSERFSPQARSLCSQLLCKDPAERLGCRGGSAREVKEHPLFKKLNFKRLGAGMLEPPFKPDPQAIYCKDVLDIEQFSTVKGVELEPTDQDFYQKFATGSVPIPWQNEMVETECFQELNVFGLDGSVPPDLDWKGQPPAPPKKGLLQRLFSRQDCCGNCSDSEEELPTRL

[8] = target: G protein-coupled receptor kinase 6 (Homo sapiens) (UniProt P43250); conditions: at 1 µM
[9] = target: T1, Rhodopsin kinase GRK7 (Homo sapiens) (UniProt Q8WTQ7); conditions: at 0.1 µM
T1 sequence (whole entry): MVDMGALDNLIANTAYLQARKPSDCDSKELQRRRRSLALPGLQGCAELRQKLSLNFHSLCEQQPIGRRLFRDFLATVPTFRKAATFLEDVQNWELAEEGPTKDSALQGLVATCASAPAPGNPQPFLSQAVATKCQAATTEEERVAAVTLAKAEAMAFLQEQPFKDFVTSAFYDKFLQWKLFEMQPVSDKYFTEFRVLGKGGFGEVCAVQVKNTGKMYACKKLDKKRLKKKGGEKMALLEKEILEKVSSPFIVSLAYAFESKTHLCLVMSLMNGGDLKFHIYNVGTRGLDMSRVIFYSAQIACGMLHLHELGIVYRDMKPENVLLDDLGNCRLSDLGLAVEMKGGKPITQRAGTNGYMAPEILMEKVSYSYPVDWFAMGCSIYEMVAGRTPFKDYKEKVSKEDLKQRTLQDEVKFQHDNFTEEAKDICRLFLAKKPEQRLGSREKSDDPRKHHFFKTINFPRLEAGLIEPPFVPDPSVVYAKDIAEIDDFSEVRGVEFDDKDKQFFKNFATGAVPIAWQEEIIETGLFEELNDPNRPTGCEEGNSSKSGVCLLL

[10] = target: T1, Rhodopsin kinase GRK7 (Homo sapiens); conditions: at 1 µM

Sequence of RAC-beta serine/threonine-protein kinase (Homo sapiens) (P31751 whole entry): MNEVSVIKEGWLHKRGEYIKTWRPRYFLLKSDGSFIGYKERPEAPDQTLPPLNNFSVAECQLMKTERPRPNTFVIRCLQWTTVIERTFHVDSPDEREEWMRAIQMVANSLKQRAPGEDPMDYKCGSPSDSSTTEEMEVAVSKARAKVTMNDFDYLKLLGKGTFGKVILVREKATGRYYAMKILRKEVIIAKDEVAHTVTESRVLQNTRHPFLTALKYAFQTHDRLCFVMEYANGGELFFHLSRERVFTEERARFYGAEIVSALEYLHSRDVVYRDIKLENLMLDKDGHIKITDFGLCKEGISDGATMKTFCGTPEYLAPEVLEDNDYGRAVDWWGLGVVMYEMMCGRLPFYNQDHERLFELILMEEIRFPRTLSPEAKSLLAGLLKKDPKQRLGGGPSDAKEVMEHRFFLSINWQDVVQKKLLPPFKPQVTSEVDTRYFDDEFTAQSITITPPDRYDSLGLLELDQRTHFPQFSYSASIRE
Sequence of RAC-alpha serine/threonine-protein kinase (Homo sapiens) (P31749 whole entry): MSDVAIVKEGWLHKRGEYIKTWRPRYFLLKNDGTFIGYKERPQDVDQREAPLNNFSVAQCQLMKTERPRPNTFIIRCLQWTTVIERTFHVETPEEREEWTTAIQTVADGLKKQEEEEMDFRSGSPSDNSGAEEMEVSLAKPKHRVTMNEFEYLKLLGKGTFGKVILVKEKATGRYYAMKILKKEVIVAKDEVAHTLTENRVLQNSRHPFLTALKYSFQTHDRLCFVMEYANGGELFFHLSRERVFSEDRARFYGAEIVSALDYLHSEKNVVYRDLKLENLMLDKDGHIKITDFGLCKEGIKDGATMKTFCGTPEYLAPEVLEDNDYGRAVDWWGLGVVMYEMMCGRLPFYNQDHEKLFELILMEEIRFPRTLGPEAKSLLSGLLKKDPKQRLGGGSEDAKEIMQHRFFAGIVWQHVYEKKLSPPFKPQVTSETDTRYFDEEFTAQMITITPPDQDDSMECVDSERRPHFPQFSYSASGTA

Row | SMILES | inhibition [1] | inhibition [2] | inhibition [3] | inhibition [4] | inhibition [5] | inhibition [6] | inhibition [7] | inhibition [8] | inhibition [9] | inhibition [10]
1 | Fc1ccc(-c2nn3ncccc3c2-c2ccnc(Nc3ccc4c(c3)OCCO4)n2)cc1 | 0.05% | 0.97% | 1.99% | 1.14% | 0.88% | 1.56% | 2.14% | 1.87% | 1.38% | 5.57%
2 | COc1ccc(-c2oc3ncnc(N)c3c2-c2ccc(NC(=O)Nc3cc(C(F)(F)F)ccc3F)cc2)cc1 | 1.18% | 1.66% | 3.21% | 2.57% | 1.23% | 2.55% | 4.19% | 12.7% | 4.51% | 22%
3 | COc1cc(Nc2nccc(Nc3ccc4c(C)n[nH]c4c3)n2)cc(OC)c1OC | 0.02% | 1.09% | 0.52% | 1.19% | 0.72% | 1.18% | -0.47% | -4.13% | 1.14% | -1.95%
4 | CCn1c(-c2nonc2N)nc2cnc(Oc3cccc(NC(=O)c4ccc(N(C)C)cc4)c3)cc21 | 0.51% | 7.63% | 0.71% | 8.4% | 1.82% | 10.2% | 0.82% | 2.85% | 2.74% | 4.11%
5 | COC(=O)Nc1nc2ccc(Oc3ccc(NC(=O)Nc4cccc(Cl)c4)cc3)cc2[nH]1 | -0.35% | -0.4% | -0.4% | 0.5% | -0.34% | 1.86% | -1.85% | 0.02% | 3.03% | 16.8%
6 | c1ccc(-c2nc3n(c2-c2ccc4c(c2)OCO4)CCC3)nc1 | 0.15% | 0.19% | 0.67% | 0.83% | 0.55% | 0.06% | 3.19% | 2.38% | 1.13% | 3.19%
7 | CCn1c(-c2nonc2N)nc2c(C#CC(C)(C)O)ncc(OC3CCNCC3)c21 | 70.1% | 92.8% | 85.2% | 95.5% | 74.7% | 94.2% | 4.09% | 7.13% | 7.74% | 17%
8 | COc1ccc(CNC(=O)c2ccc(-c3cc(-c4nnc(C)o4)ccc3C)cc2)cc1 | 0.11% | 0.4% | 0.92% | 1.2% | 0.06% | 0.12% | 6.21% | 16.4% | 2.86% | 10.6%
9 | CCN(CC)S(=O)(=O)c1ccc(OC)c(Nc2ncc(-c3ccccc3)o2)c1 | 0.87% | -0.4% | 0.37% | 0.18% | 2.3% | -1.03% | 1.87% | -0.46% | 3.17% | -3.96%
10 | CC(=O)Nc1cccc(C#Cc2cncnc2Nc2ccc(OCc3cccc(F)c3)c(Cl)c2)c1 | 0.35% | 2.86% | 1.58% | 1.24% | 0.94% | 1.39% | 0.81% | -1.5% | 3.04% | -3.08%
11 | COc1cccc(-c2c[nH]c3c(N/N=C/c4ccncc4)ncnc23)c1 | 1.29% | 0.32% | 1.22% | -0.06% | 1.48% | -0.22% | -1.66% | -7.11% | 0.28% | -6.92%
12 | COC(=O)c1sc(-n2cnc3cc(OC)c(OC)cc32)cc1OCc1ccccc1C(F)(F)F | 0.87% | 0.62% | 2.35% | 1.5% | -0.55% | 1.41% | -0.86% | 1.16% | 2.73% | 7.64%
13 | NS(=O)(=O)c1ccc(Nc2ncc(-c3ccccc3)o2)cc1 | 0.78% | 0.93% | 2.08% | 1.95% | 0.97% | 1.49% | 4.73% | 3.06% | 2.42% | 2.99%
14 | CCOc1ccc2c(-c3ccnc(Nc4cccc(C(F)(F)F)c4)n3)cnn2n1 | 0.26% | 0.31% | 0.57% | 1.35% | -0.38% | 4.77% | -2.91% | -2.59% | 3.77% | 0.86%
15 | COc1cc2ncn(-c3cc(OCc4ccccc4C(F)(F)F)c(C(=O)N(C)C)s3)c2cc1OC | -0.4% | -0.11% | -0.31% | 0.45% | 0.89% | 1.26% | -0.42% | 0.69% | -2.57% | 3.66%
16 | FC(F)(F)c1cccc(-c2nn3ncccc3c2-c2ccnc(Nc3ccc4c(c3)OCCO4)n2)c1 | 0.59% | 1.44% | 2.75% | 1.12% | 1.47% | 0.72% | -1.22% | -2.46% | 1.8% | 1.11%
17 | CN(C)CCOc1ccc(-c2nc(-c3ccncc3)c(-c3ccc4c(c3)CC/C4=N\O)[nH]2)cc1 | 0.74% | 0.83% | 1.02% | 0.67% | 1.29% | 0.51% | 3.13% | 2.76% | 1.71% | 0.18%

Row | SMILES | inhibition [1] | inhibition [2] | inhibition [3] | inhibition [4] | inhibition [5] | inhibition [6] | inhibition [7] | inhibition [8] | inhibition [9] | inhibition [10]
18 | CCc1nn2ncccc2c1-c1ccnc(NC2CC2)n1 | 0.3% | 0.03% | -0.16% | 0.84% | 0.81% | 0.1% | 3.01% | 4.64% | 3.97% | 1.72%
19 | CC(C)(CO)CNC(=O)c1ccc2c(c1)/C(=N/Nc1ccc(S(N)(=O)=O)cc1)C(=O)N2 | 0.16% | -0.56% | -1.39% | 0.25% | -0.59% | 2.3% | 0.67% | 9.38% | 2.93% | -0.41%
20 | CN1CCC(n2cnc(-c3ccc(F)cc3)c2-c2ccnc(Nc3ccccc3)n2)CC1 | 0.23% | 1.05% | 0.63% | 0.8% | 2.25% | 5.43% | 2.34% | 2.65% | 2.84% | 6.42%
21 | CNC(=O)c1cc(-c2ccc(F)cc2)cc(-c2ccc(S(=O)(=O)N3CCCC3)cc2)c1N | 0.66% | 0.31% | 1.23% | 1.37% | 0.7% | 3.34% | 1.55% | 2.77% | 9.52% | 2.15%
22 | Cc1cccc(Nc2ncc(-c3ccccc3)o2)c1 | 2.47% | 3.09% | 2.46% | 2.97% | 2.2% | 5.22% | 5.33% | 4.72% | 4.29% | 3.7%
23 | O=C(Nc1n[nH]c2cc(-c3ccc(F)cc3)ccc12)C1CC1 | 0.61% | 1.36% | 1.62% | 1.6% | 0.49% | 1.05% | 1.59% | 1.04% | 4.1% | 7.25%
24 | CC1=C(C(=O)Nc2cc(Cl)c3[nH]ncc3c2)C(c2ccc(C(F)(F)F)cc2)CC(=O)N1 (stereo not given) | 0.52% | 5.71% | 1.33% | 3.66% | 2.98% | 22.1% | 4.52% | 13.4% | 3.32% | 16.4%
25 | COc1cccc(-n2ncc3c(N/N=C/c4ccc(F)cc4)ncnc32)c1 | 0.98% | 0.49% | 2% | 1.56% | 1.42% | 0.92% | 5.53% | 7.7% | 3.44% | 19.5%
26 | CN1CCC(n2cnc(-c3ccc(F)cc3)c2-c2ccnc(N)n2)CC1 | 0.24% | 0.29% | 0.39% | 0.66% | 2.57% | 2.05% | 1.6% | 2.25% | 3.11% | 5.7%
27 | COc1ccc(-c2cc3c(N)ncnc3o2)cc1 | -0.96% | -1.46% | -0.81% | -0.64% | -1.06% | 1.62% | -0.25% | 0.98% | 3.4% | -1.5%
28 | CS(=O)(=O)CCNCc1coc(-c2ccc3ncnc(Nc4ccc(OCc5ccccc5)cc4)c3c2)c1 | 0.45% | 0.14% | -0.99% | 1.09% | -0.18% | 3.26% | 4.06% | 12.1% | 6.27% | 5.05%
29 | O=C(O[C@H]1CN[C@H](C#Cc2cc3ncnc(Nc4ccc(Cc5ccccc5)cc4)c3s2)C1)N1CCOCC1 | -0.07% | 1.54% | 0.98% | 1.79% | 0.38% | 1.99% | -0.99% | 1.46% | 5.43% | 0.52%
30 | CCCN(CCS(C)(=O)=O)Cc1ccc(-c2ccc3ncnc(Nc4ccc(OCc5cccc(F)c5)c(Cl)c4)c3c2)o1 | 0.19% | 0.93% | 1.03% | 0.88% | 0.64% | 0.93% | 5.12% | 1.91% | -0.29% | 0.79%
31 | NS(=O)(=O)c1ccc(N/N=C2\C(=O)Nc3ccc4ncccc4c32)cc1 | 0.85% | 0.69% | 1.6% | 2.48% | 1.36% | 2.03% | -2.97% | 15.8% | 4.91% | 19%
32 | Nc1ncc(-c2cccc(S(N)(=O)=O)c2)c2scc(-c3ccc(F)c(Cl)c3)c12 | 0.6% | 1.09% | 0.29% | 2.33% | -0.27% | 5.34% | 0.4% | -0.33% | 6.15% | 6.1%
33 | N#Cc1c(NC(=O)CN2CCOCC2)sc2c1CCCC2 | 1.2% | 1.08% | 1.56% | 1% | 1.61% | 2.91% | 2.71% | 4.14% | 3.28% | 4.91%
34 | Cc1cccc2c1NC(=O)/C2=N\Nc1ccc(S(N)(=O)=O)cc1 | 1.04% | 1.19% | 2.18% | 1.39% | 1.07% | 1.15% | 2.1% | 3.62% | 1.49% | -6.16%
